Common to all, as to assay: NCI-60 one-dose screen, 48 h (100 = growth as untreated, 0 = no growth, -100 = all killed)
Conditions in all cases: 10 µM unless noted

Test [1] deals with NCI-H23 lung.
Test [2] relates to NCI-H226 lung.
For test [3], the system named is NCI-H322M lung.
Test [4] relates to HOP-62 NSCLC.
For test [5], the system named is NCI-H460 lung.
Test [6] relates to HOP-92 NSCLC.
Test [7] concerns NCI-H522 lung.
The test system of test [8] is A549/ATCC NSCLC.
Test [9] relates to 786-0 renal.
Test [10] has as its system COLO 205 colon.

The structures appear in SMILES notation. About 83,000 compounds went through this panel and 20% of them were active in at least one assay; those are over-represented in the sample as a whole.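 48-hour exposure, single concentration, 96-well plates; percent growth endpoint where 0 means no net growth. Active: below 10.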 A number with no mark means an inactive call. The source made the active and inactive calls.

Consider `CS(=O)(=O)c1cccc(-c2c(-c3cccc(OS(N)(=O)=O)c3)nc3sccn23)c1`, for which the growth in test [1] is 108%; in test [2] it was 92.5%; in [3], 98.2%; in [4], 93.8%; in test [5], 105%; in [6], 77.8%. Moreover, the growth in test [7] is 96.9%; in test [8], 106%; in [9], 101%; in test [10], 117%.
In the case of `COc1ccc2c(c1)c(-c1noc(C(=O)c3cn(C)c4ccc(Br)cc34)n1)cn2C`, the growth was 99.3% in [1]; 93.8% in [2]; 97% in test [3]; 93.9% in test [4]; 105% in [5]; 108% in [6]. Further, the growth in test [7] is 76.9%; in test [8], 84.5%; in [9], 112%; in [10] it was 110%.
For `O=CC1(C2(C=O)c3ccccc3-c3ccccc32)c2ccccc2-c2ccccc21`, the growth in test [1] was -28.8% (active); in test [2] it was -47.2% (active); in test [3], -20.9% (active); in test [4], -76.3% (active); in [5], -46.9% (active); in test [6], -74.8% (active). The growth in test [7] is -84.5% (active); in [8], -50.5% (active); in test [9] it was -84.4% (active); in test [10], -56% (active).
For `OCCNCCCOc1ccc2ncnc(Nc3ccc(Oc4cccc(C(F)(F)F)c4)c(Cl)c3)c2c1`, the growth was 63.8% in [1]; 85.2% in [2]; 21.5% in test [3]; 66.5% in test [4]; -82.5% (active) in [5]; 40.5% in test [6]. In addition, the growth in [7] was 30.8%; in test [8], 23.8%; in [9], -4.05% (active); in [10] it was -27.7% (active).
As to `N#CC1CCc2c(c(-c3cn[nH]c3C(F)(F)F)nc3c(F)cc4[nH]ncc4c23)C1` (stereo not given), the growth in test [1] was 25.3%; in test [2], 48.8%; in test [3] it was 30.8%; in test [4], 34.8%; in test [5], 38.9%; in [6] it was 36.5%. In addition, the growth was -14.6% (active) in test [7], 75% in test [8], 36.8% in test [9] and 7.05% (active) in test [10].
As to `Cc1c(-n2nnc(-c3nc4ccccc4s3)c2N)c(=O)n(-c2ccccc2)n1C`, the growth was 93.3% in test [1]; 91.4% in test [2]; 100% in test [3]; 103% in test [4]; 103% in [5]; 104% in test [6]. The growth is 90.6% in test [7], 105% in test [8], 107% in test [9] and 104% in test [10].
As for `CCOC(=O)c1cc(C(=O)c2cc(OC)c(OC)c(OC)c2)n2ccc(-c3ccncc3)cc12`, the growth in test [1] is 94.8%; in [2], 95.9%; in [3] it was 106%; in test [4], 90.1%; in test [5], 97.4%; in [6] it was 65.8%. The growth in test [7] is 68.7%; in [8], 80%; in test [9] it was 90.2%; in test [10], 103%.
Consider `CC12CCC3c4ccccc4CCC3(CO1)C2` (stereo not given), for which the growth in test [1] was 98.3%; in [2], 95.8%; in test [3], 94.7%; in test [4] it was 95.5%; in test [5], 105%; in test [6], 105%. Also, the growth is 94.6% in test [7], 106% in test [8], 118% in test [9] and 101% in test [10].
Take `O=C(O)[C@@H]1c2ccccc2-c2ccccc2[C@H]1C(=O)O`: the growth in [1] is 91.4%; in [2] it was 97.8%; in [3], 99.2%; in test [4], 90.8%; in [5], 109%; in test [6] it was 61.5%. In addition, the growth in test [7] was 91%; in [8], 102%; in [9], 88.8%; in test [10], 106%.
Turning to `COc1cccc(NC(=O)Cn2cc(CN3CCN(c4ccnc5cc(Cl)ccc45)CC3)nn2)c1`, the growth in [1] is 95%; in test [2], 81.6%; in test [3], 91.2%; in test [4] it was 71.6%; in test [5], 97.5%; in test [6], 41.2%. The growth in test [7] is 80.6%; in test [8] it was 87.9%; in test [9] it was 99.2%; in test [10] it was 112%.
For the compound `O=Nc1c(-c2c(O)[nH]c3ncccc23)[nH]c2ccccc12`, the growth in [1] was 69.7%; in [2] it was 78.6%; in test [3] it was 30.7%; in test [4], 45.9%; in [5], 52.2%; in test [6] it was 54%. Also, the growth in [7] was 47.6%; in test [8], 46.6%; in [9], 43.3%; in test [10] it was 108%.
Consider `Cc1ccc(CNc2ccc(Cl)cc2NCc2ccc(C)c(O)c2)cc1O`, for which the growth in test [1] is 3.7% (active); in [2], 85.7%; in test [3], 17.6%; in test [4], 40.5%; in test [5], 2.22% (active); in test [6], -11% (active). The growth in test [7] is 12.5%; in test [8] it was 21%; in test [9], 23%; in [10] it was 90.2%.
On to `CCCCCOc1ccc(C(=O)/C(Br)=C/C(=O)O)cc1`, for which the growth was 91.9% in test [1]; 106% in [2]; 104% in test [3]; 214% in test [4]; 103% in [5]; 99.2% in test [6]. In addition, the growth was 89.2% in test [7], 104% in [8], 98.8% in test [9] and 105% in test [10].
Consider `CC(=O)n1nc(C(=O)OC(C)C)c2cc(C)c(C)cc21`, for which the growth is 95.2% in [1]; 96.4% in test [2]; 101% in test [3]; 92.1% in test [4]; 98.7% in [5]; 67.1% in test [6]. Moreover, the growth in test [7] is 88.8%; in test [8] it was 82.2%; in test [9], 80.9%; in test [10], 102%.
Consider `C[C@H](NC(=O)[C@@H](C)N)[C@H](Oc1ccc2c(cnn2-c2ccc(F)cc2)c1)c1ccc2c(c1)OCCO2`, for which the growth was 83.7% in [1]; 83.9% in test [2]; 75.5% in test [3]; 50.6% in [4]; 0.905% (active) in test [5]; -4.6% (active) in test [6]. Further, the growth in test [7] was 24.8%; in [8], 39.3%; in test [9] it was 56.7%; in test [10], -3.17% (active).
Consider `COC(=O)CCC(=O)C(=O)OC`, for which the growth in test [1] is 0.491% [10 mM] (active); in test [2], -14.9% [10 mM] (active); in test [3] it was 10.2% [10 mM]; in test [4], 11.3% [10 mM]; in test [5] it was 7.63% [10 mM] (active); in [6] it was -16% [10 mM] (active). The growth in test [7] is -63.9% [10 mM] (active); in test [8] it was 26% [10 mM]; in test [9] it was 5.84% [10 mM] (active); in test [10] it was 79.8% [10 mM].
In the case of `O=C1/C(=C/c2ccc(F)cc2)COc2ccc(O)c(O)c21`, the growth in [1] is 44.3%; in test [2], 79.6%; in test [3] it was 39.9%; in test [4], 8.74% (active); in test [5], 48.6%; in test [6], 6.21% (active). The growth in test [7] is -65.1% (active); in test [8] it was 47.4%; in test [9] it was -47.6% (active); in test [10], 28%.
As for `CCOC(=O)CNP(=O)(OC[C@@H](Cc1ccccc1)NC(=O)c1cc2ccccc2s1)Oc1ccccc1` (stereo not given in full), the growth was 81.1% in test [1]; 93.2% in test [2]; 93.3% in test [3]; 85.3% in [4]; 72.7% in test [5]; 69.3% in test [6]. In addition, the growth in [7] is 71.7%; in test [8], 64.8%; in test [9], 89.7%; in [10], 87.2%.
For the compound `CC1(C)c2[nH]c3ccccc3c2C[C@]2(C)[C@H]3CC=C4[C@@H]5C[C@@](C)(C(N)=O)CC[C@]5(C)CC[C@@]4(C)[C@]3(C)CC[C@@H]12`, the growth in test [1] was 51.2%; in test [2], 60.4%; in [3], 76.1%; in test [4], 79.5%; in [5], 52.6%; in test [6], 80.6%. Also, the growth in test [7] is 52.5%; in [8] it was 53.6%; in test [9], 74.5%; in [10] it was 58.9%.
Take `CN(C)c1ccc(Nc2cc(-c3cccc(OC(F)(F)F)c3)nc3ccc(N4CCCC4)cc23)cc1`: the growth was 27.2% in [1]; 103% in test [2]; 46.3% in [3]; 61.3% in [4]; -70.9% (active) in test [5]; 85.3% in [6]. For the same compound, the growth is 87.7% in [7], -32.8% (active) in test [8], 2.11% (active) in test [9] and 70.6% in test [10].
With `C=CCn1cc(-c2nc3ccccc3s2)c2cc(-c3ccc4c5c(cccc35)C(=O)N(N)C4=O)ccc21`, the growth in test [1] is 88.2%; in test [2], 89.8%; in test [3], 96.9%; in [4], 90.2%; in test [5], 98.9%; in test [6] it was 93.7%. Besides, the growth in test [7] is 84.9%; in test [8], 105%; in test [9], 99.3%; in [10] it was 109%.
For the compound `CCN(CC)CCOc1ccc(C(=C(C)c2ccc(Cl)cc2)c2ccc(OCCN(CC)CC)cc2)cc1`, the growth in [1] is 3.75% (active); in test [2], 103%; in [3] it was -29.9% (active); in [4] it was -61.5% (active); in test [5], -76.6% (active); in test [6] it was 6.28% (active). In addition, the growth in [7] is -67.2% (active); in test [8], -68.9% (active); in test [9] it was -97.6% (active); in test [10], -68.7% (active).
In the case of `CC(C)n1cnc2c(=S)nc[nH]c21`, the growth was 114% in test [1]; 107% in test [2]; 112% in test [3]; 108% in [4]; 111% in [5]; 103% in test [6]. The growth in [7] is 105%; in test [8] it was 126%; in [9], 113%; in [10] it was 114%.
For the compound `C#Cc1ccc(NC(=O)c2ccc(/C=C/C(=O)c3nccn3C)cc2)cc1`, the growth was -56% (active) in [1]; -35.3% (active) in test [2]; -95.4% (active) in test [3]; -47% (active) in test [4]; -56.4% (active) in test [5]; -25.4% (active) in [6]. Besides, the growth in test [7] is -26.7% (active); in test [8] it was -0.388% (active); in test [9], -79.1% (active); in test [10] it was -53.7% (active).
On to `Cc1cccc(N2CCN(CC(O)COc3ccc(Cl)cc3)CC2)c1` (stereo not given), for which the growth was 109% in test [1]; 105% in [2]; 104% in test [3]; 100% in test [4]; 112% in [5]; 88.1% in [6]. Moreover, the growth in test [7] was 94.1%; in [8] it was 117%; in test [9], 98%; in test [10], 98%.
`CN(C)CCNC(=O)c1cccc(-c2cnc3ccc(-c4ccc5c(c4)OCO5)nn23)c1`: the growth in test [1] was 69.2%; in test [2], 75.3%; in test [3], 58.6%; in [4], 88.4%; in test [5], 4.35% (active); in test [6], 72.4%. Besides, the growth was 87.7% in test [7], 87% in [8], 74.2% in test [9] and 74.8% in [10].

These data come from PubChem BioAssay (NCI).
